Assay results taken from PubChem BioAssay AID1159580 (chemical genetic matrix, 2015).
Several values for one entry are separate records, joined by “and”; a condition that tells them apart may be missing. Equal values may be shown once. Hit rate of the full screen: of about 5,500 compounds, about 2,000 (36%) were called active. Another 18% or so got no clear call; they are omitted. No stated cut-off is given here; in the data, active means normalized growth mostly below about 0.91 (no sharp cut-off); inconclusive means no clear call, values can overlap the other calls; inactive means mostly above about 0.92. The list shows a part of the results.

Assay: chemical genetic growth profiling, strain panel (AID 1159580);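 further: tested at 20 µM; growth read once vehicle control cultures reached saturation at 30 °C; 1 = growth at the plate median or of vehicle wells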
Conditions: S. cerevisiae deletion strains, growth OD
[1] = locus YBR229C, strain ROT2, stronger effect = lower value
[2] = locus YDL101C, strain DUN1, stronger effect = lower value
[3] = locus YDR150W, strain NUM1, stronger effect = lower value
[4] = locus YEL061C, strain CIN8, stronger effect = lower value
[5] = locus YGR078C, strain PAC10, stronger effect = lower value
[6] = locus YHR030C, strain SLT2, stronger effect = lower value
[7] = locus YJR043C, strain POL32, stronger effect = lower value
[8] = locus YKL190W, strain CNB1, stronger effect = lower value
[9] = locus YLR039C, strain RIC1, stronger effect = lower value
[10] = locus YLR262C, strain YPT6, stronger effect = lower value
[11] = locus YMR263W, strain SAP30, stronger effect = lower value
[12] = locus YNL153C, strain GIM3, stronger effect = lower value
[13] = locus YPL055C, strain LGE1, stronger effect = lower value

Measured: normalized growth

CC(C)N(Cc1ccc(N(C)C)cc1)S(=O)(=O)c1cc(Cl)c(Cl)cc1Cl
inactive: locus YAL013W, strain DEP1, stronger effect = lower value 1 | [1] 1.01 | [2] 1.03 | locus YDL134C, strain PPH21, stronger effect = lower value 1.01 | [3] 1.01 | [4] 0.986 | [5] 1.02 | [6] 1.07 | locus YHR087W, strain rtc3, stronger effect = lower value 1 | [7] 1.01 | locus YJR075W, strain HOC1, stronger effect = lower value 1.02 | [8] 1.01 | [9] 1.01 | locus YLR058C, strain SHM2 (second series), stronger effect = lower value 1 | locus YLR085C, strain ARP6, stronger effect = lower value 1.06 | [10] 0.999 | locus YML094W, strain GIM5, stronger effect = lower value 1.02 | locus YMR219W, strain ESC1, stronger effect = lower value 1 | [11] 1.02 | locus YNL128W, strain TEP1, stronger effect = lower value 1.02 | [12] 1.03 | locus YNL298W, strain CLA4 (second series), stronger effect = lower value 1.03 | locus YNL322C, strain KRE1, stronger effect = lower value 1.01 | locus YNR030W, strain Alg12, stronger effect = lower value 1.04 | locus YOL006C, strain TOP1, stronger effect = lower value 1.08 | [13] 1 | locus YPL241C, strain CIN2, stronger effect = lower value 1.04 | locus YPR135W, strain CTF4, stronger effect = lower value 1.1

CC(=O)c1c(O)c(C)c(O)c2c1OC1=CC(=O)C(C(C)=O)C(=O)C12C (stereo not drawn)
inactive: locus YAL030W, strain snc1, stronger effect = lower value 0.938 | locus YBL061C, strain skt5, stronger effect = lower value 0.966 | locus YBR021W, strain FUR4, stronger effect = lower value 1.01 | locus YBR023C, strain chs3, stronger effect = lower value 0.978 | locus YBR171W, strain sec66, stronger effect = lower value 0.933 | [1] 1.01 | locus YBR231C, strain swc5, stronger effect = lower value 0.963 | locus YBR279W, strain paf1, stronger effect = lower value 1.01 | locus YCL016C, strain dcc1, stronger effect = lower value 0.987 | locus YCL029C, strain bik1, stronger effect = lower value 0.976 | locus YCL069W, strain vba3, stronger effect = lower value 0.957 | locus YDL005C, strain med2, stronger effect = lower value 0.985 | locus YDL035C, strain GPR1, stronger effect = lower value 1.01 | locus YDL040C, strain nat1, stronger effect = lower value 0.991 | locus YDL074C, strain BRE1, stronger effect = lower value 0.987 | [2] 1.01 | locus YDR001C, strain nth1, stronger effect = lower value 0.96 | locus YDR069C, strain doa4, stronger effect = lower value 0.98 | locus YDR137W, strain rgp1, stronger effect = lower value 0.972 | [3] 1.01 | locus YDR162C, strain NBP2, stronger effect = lower value 1.03 | locus YDR297W, strain sur2, stronger effect = lower value 0.962 | locus YDR318W, strain mcm21, stronger effect = lower value 0.981 | locus YDR334W, strain swr1, stronger effect = lower value 0.953 | locus YDR388W, stronger effect = lower value 0.976 | locus YEL037C, strain rad23, stronger effect = lower value 0.948 | [4] 1.01 | locus YER016W, strain bim1, stronger effect = lower value 1 | locus YER110C, stronger effect = lower value 0.988 | locus YER111C, strain swi4, stronger effect = lower value 0.919 | locus YER155C, strain BEM2 (second series), stronger effect = lower value 0.868 | locus YER155C, strain BEM2, stronger effect = lower value 1.01 | locus YER167W, strain BCK2, stronger effect = lower value 1.01 | locus YFR010W, strain ubp6, stronger effect = lower value 0.901 | locus YGL167C, strain pmr1, stronger effect = lower value 1.01 | locus YGL173C, strain kem1, stronger effect = lower value 0.992 | locus YGL227W, strain vid30, stronger effect = lower value 0.946 | locus YGL240W, strain doc1, stronger effect = lower value 0.894 | locus YGL248W, strain PDE1, stronger effect = lower value 1.02 | [5] 1.02 | locus YGR135W, strain pre9, stronger effect = lower value 0.946 | locus YGR252W, strain gcn5, stronger effect = lower value 0.945 | locus YHR013C, strain ard1, stronger effect = lower value 1 | locus YHR027C, strain rpn1, stronger effect = lower value 0.983 | locus YHR079C, strain IRE1 (second series), stronger effect = lower value 0.986 | locus YHR094C, strain hxt1, stronger effect = lower value 0.984 | locus YHR129C, strain ARP1, stronger effect = lower value 1.02 | locus YHR200W, strain rpn10, stronger effect = lower value 0.932 | locus YIL066C, strain RNR3, stronger effect = lower value 1.02 | locus YIL073C, strain SPO22, stronger effect = lower value 1.03 | locus YIR030C, strain dcg1, stronger effect = lower value 0.975 | locus YJL095W, strain BCK1 (second series), stronger effect = lower value 0.964 | locus YJL115W, strain asf1, stronger effect = lower value 0.947 | locus YJL134W, strain LCB3, stronger effect = lower value 1.01 | locus YJL154C, strain vps35, stronger effect = lower value 0.979 | locus YJL166W, strain qcr8, stronger effect = lower value 0.913 | locus YJL168C, strain set2, stronger effect = lower value 0.972 | locus YJL187C, strain SWE1 (second series), stronger effect = lower value 1.01 | locus YJL187C, strain SWE1, stronger effect = lower value 0.972 | [7] 1.01 | locus YKL068W, stronger effect = lower value 1.01 | locus YKL160W, strain elf1, stronger effect = lower value 0.977 | [8] 1.01 | locus YKR026C, strain gcn3, stronger effect = lower value 0.938 | locus YKR091W, strain srl3, stronger effect = lower value 0.942 | locus YLL001W, strain dnm1, stronger effect = lower value 0.933 | locus YLL041C, strain sdh2, stronger effect = lower value 0.936 | [9] 1.01 | locus YLR058C, strain SHM2, stronger effect = lower value 1.01 | locus YLR102C, strain apc9, stronger effect = lower value 0.99 | [10] 1.03 | locus YLR268W, strain sec22, stronger effect = lower value 0.932 | locus YLR320W, strain mms22, stronger effect = lower value 0.907 | locus YLR330W, strain CHS5, stronger effect = lower value 1.01 | locus YLR342W, strain FKS1 (second series), stronger effect = lower value 0.946 | locus YLR342W, strain FKS1, stronger effect = lower value 0.93 | locus YLR357W, strain rsc2, stronger effect = lower value 0.886 | locus YLR371W, strain rom2, stronger effect = lower value 0.998 | locus YLR384C, strain iki3, stronger effect = lower value 0.957 | locus YML016C, strain PPZ1, stronger effect = lower value 1.01 | locus YML032C, strain rad52, stronger effect = lower value 0.953 | locus YML124C, strain tub3, stronger effect = lower value 0.96 | locus YMR078C, strain ctf18, stronger effect = lower value 0.976 | locus YMR223W, strain ubp8, stronger effect = lower value 0.958 | [11] 1.01 | locus YMR307W, strain GAS1, stronger effect = lower value 0.956 | locus YNL067W, strain RPL9B, stronger effect = lower value 1.02 | [12] 1.01 | locus YNL233W, strain BNI4, stronger effect = lower value 1.03 | locus YNL248C, strain rpa49, stronger effect = lower value 0.925 | locus YNL307C, strain MCK1, stronger effect = lower value 0.971 | locus YNR049C, strain mso1, stronger effect = lower value 0.962 | locus YOL012C, strain htz1 1.07 | locus YOL147C, strain pex11, stronger effect = lower value 0.968 | locus YOR061W, strain CKA2, stronger effect = lower value 1.02 | locus YOR069W, strain VPS5, stronger effect = lower value 1.01 | locus YOR070C, strain gyp1, stronger effect = lower value 0.966 | locus YOR080W, strain dia2, stronger effect = lower value 0.975 | locus YOR136W, strain idh2, stronger effect = lower value 0.976 | locus YOR270C, strain vph1, stronger effect = lower value 1.08 | locus YOR316C, strain cot1, stronger effect = lower value 0.989 | locus YPL051W, strain arl3, stronger effect = lower value 0.938 | [13] 0.999 | locus YPL106C, strain sse1, stronger effect = lower value 0.86 | locus YPR119W, strain clb2, stronger effect = lower value 0.964 | locus YPR163C, strain tif3, stronger effect = lower value 0.968 | locus YPR167C, strain met16, stronger effect = lower value 0.944
1.01 (inactive) and 0.142 (active): [6]
1.03 (inactive) and 0.13 (active): locus YJL095W, strain BCK1, stronger effect = lower value
active: locus YAL021C, strain ccr4, stronger effect = lower value 0.816 | locus YAL026C, strain drs2, stronger effect = lower value 0.812 | locus YBR009C, strain hhf1, stronger effect = lower value 0.739 | locus YCL011C, strain gbp2, stronger effect = lower value 0.672 | locus YCL061C, strain MRC1, stronger effect = lower value 0.858 | locus YCR088W, strain abp1, stronger effect = lower value 0.872 | locus YDL185W, strain tfp1, stronger effect = lower value 0.506 | locus YDL192W, strain arf1, stronger effect = lower value 0.852 | locus YDR101C, strain arx1, stronger effect = lower value 0.89 | locus YDR159W, strain sac3, stronger effect = lower value 0.762 | locus YDR195W, strain ref2 0.799 | locus YDR335W, strain msn5, stronger effect = lower value 0.752 | locus YDR392W, strain spt3, stronger effect = lower value 0.526 | locus YDR502C, strain sam2, stronger effect = lower value 0.853 | locus YEL003W, strain gim4, stronger effect = lower value 0.787 | locus YEL061C, strain CIN8 (second series), stronger effect = lower value 0.895 | locus YER015W, strain faa2, stronger effect = lower value 0.912 | locus YGL078C, strain dbp3, stronger effect = lower value 0.567 | locus YGL086W, strain mad1, stronger effect = lower value 0.909 | locus YGL253W, strain hxk2, stronger effect = lower value 0.892 | locus YHR079C, strain IRE1, stronger effect = lower value 0.133 | locus YHR142W, strain chs7, stronger effect = lower value 0.82 | locus YIL125W, strain kgd1, stronger effect = lower value 0.365 | locus YJL092W, strain hpr5, stronger effect = lower value 0.908 | locus YJL129C, strain trk1, stronger effect = lower value 0.684 | locus YJL164C, strain tpk1, stronger effect = lower value 0.84 | locus YJR066W, strain TOR1, stronger effect = lower value 0.465 | locus YKL009W, strain mrt4, stronger effect = lower value 0.387 | locus YKL085W, strain MDH1 (second series), stronger effect = lower value 0.275 | locus YKL085W, strain MDH1, stronger effect = lower value 0.275 | locus YKR001C, strain vps1, stronger effect = lower value 0.813 | locus YLL026W, stronger effect = lower value 0.925 | locus YLR027C, strain aat2, stronger effect = lower value 0.796 | locus YLR113W, strain HOG1, stronger effect = lower value 0.186 | locus YLR221C, strain rsa3, stronger effect = lower value 0.781 | locus YLR258W, strain gsy2, stronger effect = lower value 0.889 | locus YLR262C, strain YPT6 (second series), stronger effect = lower value 0.723 | locus YLR370C, strain arc18, stronger effect = lower value 0.9 | locus YLR418C, strain cdc73, stronger effect = lower value 0.694 | locus YML120C, strain ndi1, stronger effect = lower value 0.439 | locus YMR058W, strain fet3, stronger effect = lower value 0.834 | locus YMR125W, strain sto1, stronger effect = lower value 0.875 | locus YMR129W, stronger effect = lower value 0.911 | locus YMR205C, strain PFK2, stronger effect = lower value 0.759 | locus YMR231W, strain pep5, stronger effect = lower value 0.169 | locus YNL071W, strain lat1, stronger effect = lower value 0.907 | locus YNL183C, strain NPR1, stronger effect = lower value 0.693 | locus YNL209W, strain ssb2, stronger effect = lower value 0.924 | locus YNL250W, strain rad50, stronger effect = lower value 0.328 | locus YNL271C, strain bni1, stronger effect = lower value 0.773 | locus YNL298W, strain CLA4, stronger effect = lower value 0.332 | locus YNL322C, strain KRE1 (second series), stronger effect = lower value 0.83 | locus YNR052C, strain pop2, stronger effect = lower value 0.876 | locus YOR001W, strain rrp6, stronger effect = lower value 0.672 | locus YOR083W, strain WHI5, stronger effect = lower value 0.859 | locus YOR106W, strain vam3, stronger effect = lower value 0.254 | locus YOR144C, strain elg1, stronger effect = lower value 0.898 | locus YOR184W, strain ser1, stronger effect = lower value 0.723 | locus YOR231W, strain MKK1, stronger effect = lower value 0.127 | locus YOR265W, strain rbl2, stronger effect = lower value 0.928 | locus YOR290C, strain snf2, stronger effect = lower value 0.644 | locus YPL078C, strain atp4, stronger effect = lower value 0.873 | locus YPL240C, strain hsp82, stronger effect = lower value 0.894 | locus YPL256C, strain CLN2, stronger effect = lower value 0.189 | locus YPR141C, strain kar3, stronger effect = lower value 0.888 | strain wtn01, stronger effect = lower value 0.841
